# According to PubChem BioAssay:
# “And” between values parts separate entries of the source, which are not always exact repeats. Equal values may be shown once. The source made the active and inactive calls.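 The calls were made as follows, unless noted: active = inhibition at or above 50% relative to wild type and mutant plate controls; inactive = inhibition below 50%.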
# What was measured:
# [1] = inhibitors of TNFa-induced NFkB p65 translocation, primary screen, imaging, HUVEC, MLSMR starter and 10KST1 sets (AID 438;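 active = inhibition above 20% together with a positive visual image hit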;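 also: compound added about 3h40 before a 20 min TNFalpha stimulation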;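 as to inhibition: signal is the nuclear over cytoplasmic p65 intensity ratio per well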); conditions: HUVEC TNFa-induced p65 nuclear translocation; cell count: measured here: nuclei count (cytotoxicity indicator), at 2.08 µM; inhibition: at 2 µM, stronger effect = higher value, 0% TNFa-plus-vehicle, 100% no-TNFa wells
# [2] = inhibitors of E-selectin induction by TNFa, primary screen, imaging, HUVEC, immunofluorescence, MLSMR starter and 10KST1 sets (AID 487;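 active = visually confirmed hit in the image check and inhibition above 20%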;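 as to inhibition: signal is fraction of cell area covered by stained E-selectin grains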;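 as to nuclei count: 100% = median nuclei count of all wells on the same plate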); conditions: HUVEC TNFalpha-induced E-selectin immunofluorescence imaging, at 2 µM; inhibition: stronger effect = higher value; nuclei count: measured here: cell number, toxicity
# [3] = DUSP6 inhibitors restoring Erk phosphorylation by chemical complementation, primary imaging in DUSP6-transfected HeLa (AID 609;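 active = compounds giving at least 50% inhibition in the cell-based MKP-3 phosphatase rescue imaging test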;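 as to inhibition: phospho-Erk level distribution per well compared with pooled transfected vehicle control wells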); conditions: HeLa MKP-3 transfected, phospho-Erk imaging KS statistic, at 10 µM, cells stimulated with TPA for 15 min
# [4] = target: Dual specificity protein phosphatase 6 (Homo sapiens) (UniProt Q16828); experiment: as above; conditions: HeLa MKP-3 transfected, phospho-Erk imaging KS statistic; at 10 µM; stronger effect = higher value; cells stimulated with TPA for 15 min
# Sequence of Dual specificity protein phosphatase 6 (Homo sapiens) (Q16828 whole entry, looked up): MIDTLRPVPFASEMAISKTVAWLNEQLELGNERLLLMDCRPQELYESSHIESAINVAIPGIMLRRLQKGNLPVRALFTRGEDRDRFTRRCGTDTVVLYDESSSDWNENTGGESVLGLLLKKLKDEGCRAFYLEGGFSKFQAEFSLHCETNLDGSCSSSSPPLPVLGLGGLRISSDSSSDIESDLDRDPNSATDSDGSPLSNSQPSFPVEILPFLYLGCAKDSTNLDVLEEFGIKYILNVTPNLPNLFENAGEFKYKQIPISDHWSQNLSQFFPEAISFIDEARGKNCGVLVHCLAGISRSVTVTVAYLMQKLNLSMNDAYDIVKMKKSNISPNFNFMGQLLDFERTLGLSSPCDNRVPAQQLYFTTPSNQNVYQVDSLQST
# [5] = target: Voltage-gated potassium channel subunit beta-2 (Rattus norvegicus) (UniProt P62483); experiment: KvBeta enzyme negative modulators, primary screen, biochemical, NADPH fluorescence (AID 622;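 active = fluorescence slope higher than the sample average by over 3 SD, cut at about -0.22 in these data, passing the limit was not always enough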;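 also: slope of raw intensity against log time taken from 70 to 1610 s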); conditions: recombinant KvBeta, 4-cyanobenzaldehyde reduction, at 10 µM, stronger effect = higher value
# Sequence of Voltage-gated potassium channel subunit beta-2 (Rattus norvegicus) (P62483 whole entry, looked up): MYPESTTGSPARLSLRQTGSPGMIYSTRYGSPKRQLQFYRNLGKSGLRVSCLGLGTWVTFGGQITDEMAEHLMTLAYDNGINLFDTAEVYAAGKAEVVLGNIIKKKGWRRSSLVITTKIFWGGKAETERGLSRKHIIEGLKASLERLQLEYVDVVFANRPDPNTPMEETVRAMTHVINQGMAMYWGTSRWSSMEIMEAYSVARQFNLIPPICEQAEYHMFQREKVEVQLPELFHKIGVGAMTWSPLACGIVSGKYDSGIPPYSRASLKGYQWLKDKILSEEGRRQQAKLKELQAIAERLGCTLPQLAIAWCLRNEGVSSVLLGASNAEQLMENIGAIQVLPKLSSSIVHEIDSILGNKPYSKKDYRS
# [6] = target: Voltage-gated potassium channel subunit beta-2 (Rattus norvegicus) (UniProt P62483); experiment: KvBeta positive modulators, primary screen, biochemical, NADPH fluorescence (AID 623;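 active = NADPH fluorescence slope more negative than the mean of all samples by about 3 SD, 99.7% confidence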;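 also: fluorescence intensity change per second fitted from 20 to 320 s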); conditions: Recombinant KvBeta, NADPH fluorescence decrease slope, 10 min; at 10 µM; stronger effect = lower value
# [7] = target: Alpha-2C adrenergic receptor (Homo sapiens) (UniProt P18825); experiment: modulators of alpha2C/GIRK thallium flux, primary screen, cell-based, HEK293 alpha2C/GIRK1/2 (AID 624;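 active = fluorescence slope after compound addition differing from the mean of all screened samples at 99.7% confidence, in either direction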;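 also: slope of fluorescence ratio to pre-addition baseline per second over 15 to 24 s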); conditions: thallium flux BTC fluorescence, at 10 µM, actives lie on both sides
# Sequence of Alpha-2C adrenergic receptor (Homo sapiens) (P18825 whole entry, looked up): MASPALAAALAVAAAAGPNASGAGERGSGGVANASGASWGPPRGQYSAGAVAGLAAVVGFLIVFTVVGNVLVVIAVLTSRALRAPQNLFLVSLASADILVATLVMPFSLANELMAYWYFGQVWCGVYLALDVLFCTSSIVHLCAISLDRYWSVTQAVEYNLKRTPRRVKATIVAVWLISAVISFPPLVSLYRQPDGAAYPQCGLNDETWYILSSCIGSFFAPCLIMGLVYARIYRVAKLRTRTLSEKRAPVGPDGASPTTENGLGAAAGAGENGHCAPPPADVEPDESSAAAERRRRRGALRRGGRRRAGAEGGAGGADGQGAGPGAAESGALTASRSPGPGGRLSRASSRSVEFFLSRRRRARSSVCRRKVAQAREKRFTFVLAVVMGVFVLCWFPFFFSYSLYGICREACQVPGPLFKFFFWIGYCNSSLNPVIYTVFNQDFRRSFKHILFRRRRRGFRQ
# [8] = inhibitors of larval lipid processing in zebrafish, primary screen, whole organism, PED6 fluorescence, gall bladder and intestine (AID 686;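 active = a full or partial loss of lipid-probe fluorescence in the fish gall bladder, intestine or both, judged by eye; inactive = no fluorescence loss, or compound toxic to the fish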;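 also: larvae 5 to 7 days old with five fish per well; signal comes from phospholipase A2 cleavage of quenched PED6 carried via bile; overnight exposure to compound and PED6 before scoring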); conditions: Zebrafish larvae PED6 lipid processing, fluorescence scoring; screened at 20 µM (by protocol)
# [9] = inhibitors of Chlamydomonas gravitaxis, primary screen, whole organism, Chlamydomonas reinhardtii, WT vs cilia-less mutant, absorbance, 96-well (AID 463189); conditions: OD600 absorbance, 2 days, at 10 µM, stronger effect = higher value;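 also: 0% = wild type cc124 cells in DMSO and 100% = ciliumless bld1 mutant cells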
# [10] = inhibitors of Sendai virus-induced IRF3 signaling, primary screen, TLR/RLR signaling modifier project, cell-based, Sendai virus stimulus, luciferase, 10K MLSCN set (AID 602276;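 active = inhibition at or above 50% at 10 µM; inactive = inhibition below 50%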;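 also: firefly luciferase from ISG56 promoter only with Renilla not read in this screen; 0% = Sendai virus plus DMSO and 100% = medium plus DMSO without virus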); conditions: HEK293 RL24 IRF3 luciferase reporter, at 10 µM, stronger effect = higher value
# [11] = inhibitors of poly I:C-induced TLR3 signaling, primary screen, cell-based, poly I:C stimulus, luciferase, 10K MLSCN set (AID 602277;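 active = inhibition of the reporter signal at or above 50%; inactive = inhibition below 50%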); conditions: HEK293-TLR3 RL24 IRF3 luciferase reporter, at 10 µM, stronger effect = higher value
# [12] = inhibitors of mutant huntingtin aggregation, primary screen, imaging, exon1htt(103Q)mCFP cells, high-content imaging (AID 483;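 active = visual image review flags a hit and inhibition of aggregation exceeds 20%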;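 also: compound exposure lasted 3 days before fixation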;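 as to nuclei count: percent of the per-plate median nuclei count of sample wells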); conditions: exon1htt(103Q)mCFP cell line, aggregate imaging, at 2 µM; inhibition of aggregation: stronger effect = higher value; nuclei count: measured here: cell count, toxicity
# [13] = measured here: cell density z-score
# [14] = measured here: nuclear c-Myc green intensity z-score
# [15] = measured here: nuclear pErk red intensity z-score, stronger effect = higher value
Compound,cell count [1],inhibition [1],inhibition [2],nuclei count [2] [%],"z-score [3, 13]","z-score [3, 14]","z-score [3, 15]",inhibition [4],fluorescence slope [5],NADPH fluorescence slope [6],slope [7],outcome [8],inhibition [9],inhibition [10],inhibition [11],inhibition of aggregation [12],nuclei count [12] [%]
O=C(O)CCNC(=O)c1ccccc1,571,-4.9% (inactive),-50.2% (inactive),97.2,-0.0639,-0.161,-1.08,17.3% (inactive),-0.479 (inactive),2.2e-06 (inactive),0.00491 (inactive),inactive,27.8% (inactive),-13.3% (inactive),-8.8% (inactive),,
CCOC(=O)C1=C(C)NC(C)=C(C(=O)OC)C1c1cccc(Cl)c1Cl (stereo unspecified),723,-6.4% (inactive),-52.9% (inactive),142,0.529,-0.8,1.2,25.1% (inactive),-0.431 (inactive),-6.6e-05 (inactive),0.00394 (inactive),inactive,14.9% (inactive) and 24.6% (inactive),3.98% (inactive),6.81% (inactive),,
O=C1C(CCS(=O)c2ccccc2)C(=O)N(c2ccccc2)N1c1ccccc1 (stereo unspecified),647,4.4% (inactive),-95.5% (inactive),124,0.561,0.78,-1.11,12.4% (inactive),-0.436 (inactive),-4.2e-05 (inactive),0.00501 (inactive),inactive,-7.13% (inactive),7.23% (inactive),25.7% (inactive),,
CC(=O)O[C@H]1C(=O)[C@]2(C)[C@H]([C@H](OC(=O)c3ccccc3)[C@]3(O)C[C@H](OC(=O)[C@H](O)[C@@H](NC(=O)c4ccccc4)c4ccccc4)C(C)=C1C3(C)C)[C@]1(OC(C)=O)CO[C@@H]1C[C@@H]2O,508,-11.8% (inactive),-188% (inactive),105,0.529,0.25,0.563,-2.46% (inactive),-0.449 (inactive),-1.6e-05 (inactive),0.00483 (inactive),inactive,0.148% (inactive),17.7% (inactive),44.3% (inactive),,
Nc1ccc(S(=O)(=O)Nc2ncccn2)cc1,603,-1.5% (inactive),-68.8% (inactive),130,1.12,-1.89,1.02,5.79% (inactive),-0.5 (inactive),-6.3e-05 (inactive),0.00507 (inactive),inactive,-12.2% (inactive),15.1% (inactive),,-4.1% (inactive),87.5
